Experimental data as given in paper PMC4552634, “A New Set of Chemical Starting Points with Plasmodium falciparum Transmission-Blocking Potential for Antimalarial Drug Discovery” (PLoS ONE, 2015).
The campaign covered roughly 13,000 compounds. About 3,200 (25%) showed an effect of 50% or more. The list shows a part of the results.

These compounds were tested on P. falciparum stage V gametocytes. Settings: 48 h, 5 µM; inhibitor.
Parameters: BacTiter-Glo ATP luminescence viability of purified stage V gametocytes in 384-well plates, per cent inhibition versus DMSO

SMILES | % Inhibition
CC1(CCCCN2CCC(c3c[nH]c4cnccc34)CC2)C(=O)Nc2cccc(Cl)c21 (stereo not drawn) [TCMDC-141177] | 63.64%
COc1cc2nc(N3CCC(CNC(=O)/C=C/c4cccc(C)c4)CC3)nc(N)c2cc1OC [TCMDC-138156] | -2.985%
CN(CCCNc1ccc(C(=O)Nc2ccc(C(F)(F)F)cc2)cc1[N+](=O)[O-])Cc1ccccc1 [TCMDC-125682] | -31.17%
Cc1cc(N[C@@H](Cc2ccccc2)C(=O)NCc2cccc(F)c2)nc(NCCc2cccs2)n1 [TCMDC-134812] | 147.6%
CCc1c(CCNCCCCCCNCCc2ccc([N+](=O)[O-])cc2)ccc(OC)c1OC [TCMDC-132066] | 101.3%
CC(C)c1ccc(OCC(O)CN(C)C(C)C(O)c2ccccc2)c(Br)c1 (stereo not drawn) [TCMDC-141995] | 3.955%
COc1cc(Cc2cnc(N)nc2N)cc(OCCCC#N)c1OC [TCMDC-138040] | -4.212%
N=C(/N=C(/NCCCCCCN/C(=N\C(=N)Nc1ccc(Cl)cc1)N1CCOCC1)N1CCOCC1)Nc1ccc(Cl)cc1 [TCMDC-131813] | 108.7%
O=C(/C=C/c1ccc(Cl)cc1Cl)NCCCCCN1CCC(c2c[nH]c3ccccc23)CC1 [TCMDC-139696] | 89.84%
O=S1(=O)NCc2ccc(Nc3nccc(Nc4ccc5c(cnn5Cc5ccccc5)c4)n3)cc21 [TCMDC-138840] | -68.79%
Cc1ccc(NC(=O)C(C)Sc2n[nH]c(-c3ccccc3Br)n2)cc1 (stereo not drawn) [TCMDC-125166] | 75.62%
CN(C)Cc1ccc(-c2cccc(Nc3nccc(NCC(O)c4ccccc4)n3)c2)cc1 (stereo not drawn) [TCMDC-136467] | 95.23%
COc1ccc(CN2CCCN(Cc3cccc(C(=O)Nc4ccc(C)c(F)c4)c3)CC2)cc1 [TCMDC-135960] | -17.45%
NC(=O)C1CCN(Cc2cccc(-c3cccc(-c4nc5cc(C(F)(F)F)ccc5[nH]4)c3)c2)CC1.O=C(O)C(F)(F)F [TCMDC-132696] | -65.64%
Cc1[nH]c2ccc(-c3ccc(N(C)C)cc3)cc2c(=O)c1Cl [TCMDC-136188] | 61.07%
CCCC1(NC[C@@H](O)[C@H](Cc2ccccc2)NC(=O)c2cc(NCC)cc(N3CCCCS3(=O)=O)c2)CCCCC1 [TCMDC-135262] | 28.65%
Cc1[nH]c(C)c(-c2ccc(OCc3cc(F)cc(F)c3)nc2)c(=O)c1Cl [TCMDC-135676] | 67.03%
Cc1ccc(C(NC(=O)C2CCCCC2)c2ccc3cccnc3c2O)cc1 (stereo not drawn) [TCMDC-123654] | 50.75%
O=C(NCCCCN1CCN(c2cccc3c2CCCC3)CC1)c1ccc(NC(=O)c2ccc(Cl)cc2)cc1 [TCMDC-138513] | -3.326%
CCOC(=O)c1cc(C(=O)OC)c2ccccn12 [TCMDC-124299] | 4.818%
O=C(Nc1ccc(-c2cccc(-c3nc4ccc(F)cc4[nH]3)c2)cc1)Nc1ccc(Cl)c(Cl)c1 [TCMDC-133282] | -9.249%
CN(c1ncc(-c2cccc(CNCc3ccccc3O)c2)cn1)C1CCCCC1 [TCMDC-133137] | -20.17%

SMILES | % Inhibition
COc1ccc(Nc2nc(N)c3cc(OC)c(OC)cc3n2)cc1OC.Cl [TCMDC-131881] | -0.9625%
COc1ccc(NCc2cccc(-c3cccc(CNCCc4ccccc4)c3)c2)cc1 [TCMDC-140485] | -4.016%
CCCc1cc(C(=O)N[C@@H](Cc2ccccc2)[C@H](O)CNC2CCOCC2)c(F)c(N2CCCCS2(=O)=O)c1 [TCMDC-135445] | 21.51%
c1cc(CNCCc2ccncc2)cc(-c2csc(-c3nc4ccccc4[nH]3)c2)c1 [TCMDC-132841] | -33.89%
CCOC(=O)[C@H](Cc1cccc2ccccc12)NC(=O)[C@H](CCC(=O)OC(C)(C)C)NC(=O)c1ccc(N(C)Cc2cnc3nc(N)nc(N)c3n2)cc1 [TCMDC-137288] | 41.06%
CCn1c(-c2nonc2N)nc2c(-c3cccc(Cl)c3)ncc(OCCCNCc3cnc(C)nc3N)c21 [TCMDC-135956] | 99.17%
CCCCNc1nc(NCCCC)c2c(C)c(Cc3ccccc3)c(NCCCC)nc2n1 [TCMDC-138062] | 134%
NC(=O)c1ccc(NCC(=O)Nc2cccc(-c3cccc(-c4nc5ccc(F)cc5[nH]4)c3)c2)cc1 [TCMDC-132163] | 90.29%
CN1CC=C(c2csc3ccc(NC(=O)Nc4ccc(-c5ccncc5)c(Cl)c4)cc23)CC1 [TCMDC-139226] | -3.853%
Cc1nc(-c2cccc(Nc3nccc(NCC(O)c4cccc(C(F)(F)F)c4)n3)c2)cs1 (stereo not drawn) [TCMDC-136581] | -55.32%
O=C(c1cccc(-c2ccc(-c3nc4cc(C(F)(F)F)ccc4[nH]3)cc2)c1)N1CCCCC1CN1CCC(O)C1 (stereo not drawn) [TCMDC-132345] | -7.323%
Cc1cccc2[nH]c(-c3cccc(-c4ccc(NC(=O)c5cccc(C(N)=O)c5)cc4)c3)nc12 [TCMDC-132201] | 3.68%
O=C(NC1CCN(CCCOc2ccnc3cc(Cl)ccc23)C1)c1ccc(Br)cc1 (stereo not drawn) [TCMDC-136147] | -6.07%
Cc1cc(-c2cccc(CNCc3ccccc3)c2)ccc1S(=O)(=O)NCCN1CCCC1 [TCMDC-132382] | 4%
CCC(C)OC(=O)C1=C(C)NC2=C(C(=O)CC(c3ccc(OC)c(OC)c3)C2)C1c1cccc(O)c1 (stereo not drawn) [TCMDC-125634] | 29.96%
c1ccc(C2=NN=C(c3ccccn3)C3C4CC(C23)C2C3CC(c5ccccc53)C42)nc1 (stereo not drawn) [TCMDC-138248] | -12.71%
CCC1=C(C[C@H]2NCCc3cc(OC)c(OC)cc32)C[C@H]2c3cc(OC)c(OC)cc3CCN2C1 [TCMDC-131825] | 95.62%
CCCCCSc1cc(O)c(C(CNC)C(C)C)cc1OC (stereo not drawn) [TCMDC-125495] | -82.86%
COc1ccc2nccc([C@@H](O)CN3CCC(NCc4ccc(OC)c(NC=O)c4)CC3)c2c1 [TCMDC-141568] | 1.46%
COc1cc(F)c2ncc(Cl)c([C@@H](O)CN3CCC(NCc4ccc5c(n4)NC(=O)CO5)CC3)c2c1 [TCMDC-135488] | 20.51%
CN1CCCN(c2ccnc3cc4c(cc23)N(C(=O)c2ccc(C(F)(F)F)cc2)CC4)CC1 [TCMDC-140243] | 67.52%
CCCc1nc2c(N3CC(NC(=O)/C=C/c4ccccc4)C3)cccc2n1C1CC1 [TCMDC-134613] | 8.32%

SMILES | % Inhibition
CC(=O)Nc1ccc(CN2CCC(NC(=O)c3ccc(-c4ccc(N(C)C)cc4)s3)CC2)cc1 [TCMDC-134336] | 72.62%
O=C(Cc1cn(-c2ccccc2)nc1-c1ccc(Cl)cc1)Nc1nccs1 [TCMDC-124872] | -9.075%
Cc1nc(N)nc(N)c1Oc1cccc(Cl)c1 [TCMDC-137376] | -5.588%
CNC(=O)c1ccc2[nH]cc(C3CCN(CC4CCC(NC(=O)/C=C/c5ccc(Cl)c(Cl)c5)CC4)CC3)c2c1 (stereo not drawn) [TCMDC-139979] | 15.16%
COc1ccc(NC(=O)/C=C/c2ccccc2Cl)cc1OCCN1CCC(O)(c2ccc(Cl)c(C(F)(F)F)c2)CC1 [TCMDC-140918] | -10.77%
CC1(C)N=C(N)N=C(N)N1OCc1cc(Cl)c(CON2C(N)=NC(N)=NC2(C)C)cc1Cl [TCMDC-131624] | 88.84%
COc1cc(N)c(Cl)cc1C(=O)NCC1CCN(c2nc(C)cc(C)n2)CC1 [TCMDC-124850] | 17.19%
Cc1cccc(NC(=S)NC2CCN(CCCCCNC(=O)/C=C/c3ccc(Cl)c(Cl)c3)CC2)c1 [TCMDC-139390] | -46.46%
CC1CN(c2ccc(NC(=O)c3cccs3)cc2)CCN1Cc1cccc(F)c1 (stereo not drawn) [TCMDC-135008] | -22.55%
COc1cc2c(cc1C(F)(F)F)N(C(=O)Nc1ccc(Br)cn1)CC2 [TCMDC-139015] | -19.75%
CN(c1ccc(NC(=O)c2cccc(F)c2)cc1)C1CCCN(Cc2cccc(O)c2)C1 (stereo not drawn) [TCMDC-134957] | -38.33%
CC(C)CNCc1cccc(-c2ccc(CN(C(=O)NCCc3ccccc3)C3CCN(Cc4ccccc4)CC3)cc2)c1 [TCMDC-140622] | 85.53%
COc1ccc(C(=O)N2CCC3(CC2)C(=O)N(CC(=O)NCC2CCCCC2)CN3c2ccccc2)c(OC)c1 [TCMDC-125170] | -47.66%
CCCCN1CCN(Cc2cccc(NC(=O)c3ccc(Cl)c(Cl)c3)c2)CC1 [TCMDC-134615] | -27.06%
O=C(Nc1ccc(F)cc1)c1cnc(N2CCN(c3ccncc3)CC2)c(Cl)c1 [TCMDC-134599] | 47.6%
Cc1ccc(C2=NNC3(S2)C(=O)Nc2ccc(C)cc23)cc1 (stereo not drawn) [TCMDC-123866] | 44.96%
O=C(Nc1cccc(OC2CCN(Cc3ccccc3)CC2)c1)Nc1cccc([N+](=O)[O-])c1 [TCMDC-139544] | -4.381%
COc1ccc(-c2cccc(NC(=O)c3cccc(C#N)c3)c2)cc1CN1CCCN(C)CC1 [TCMDC-132621] | 35.38%
O=C(NCc1ccc2c(c1)OCO2)c1nn(CCN2CCC(N3CCCC3)CC2)cc1-c1ccc(Cl)c(Cl)c1 [TCMDC-141908] | -16.74%
COC(=O)c1cccc(C#CCCOCCCCCCNC[C@H](O)c2cc(Cl)c(N)c(Cl)c2)c1 [TCMDC-138515] | 25.12%
Cc1cc(NC(=O)c2sc3ccccc3c2O)no1 [TCMDC-124522] | -1.25%
O=C(Nc1ccc(CN2CCOCC2)cc1)c1ccc(-c2ccc(Br)cc2)o1 [TCMDC-123781] | -11.97%
